Screening data from PubChem BioAssay.
In the library only some 3.8% were active in any assay of this set; here they are far more common.
S2 tox: reduces viability in counter-screen for ATXN expression inhibitors; S2 cells (HEK-293 line with an ATXN2-luciferase reporter) viability, CellTiter-Fluor protease fluorescence, 24 h; Potency, µM (top dose mostly 56.7 µM), hits mostly cytotoxic; 400,000 tested, 0.49% active; note: nearly all actives have a fitted effect of over 40% in size
HT1080 IDH1KD tx: toxicity to HT-1080 IDH1 knockdown cells (counter line). 360,000 tested, 2% active. Potency, µM (series often up to 46.1 µM), most hits filed as cytotoxic. HT-1080 IDH1 knockdown viability, ATP luminescence, 48 h. AID 686971
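IDH1KD HT-1080 cells, 750/well, RPMI + 5% FBS; compound pinned after 2 h settling; 48 h, 37 °C; CellTiter-Glo luminescence; % activity normalised to DMSO and no-cell wells; curves fitted, classed by r2 and efficacy.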
ATXN2 expr inh: reduces ATXN2 reporter expression in HEK-293 cells. HEK-293 ATXN2-luciferase reporter, luminescence, 24 h. Potency, µM (titrated, usually from 57 µM), usual class: inhibitors. 360,000 tested, 0.72% active. AID 1745845; note: nearly all actives have a fitted effect of over 55% in size
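qHTS (up to 57 uM final) was run with 24 h compound exposure of reporter cells at 37 °C. Each well was multiplexed: SteadyGlo luminescence measured ATXN2-luciferase expression after a fluorogenic Gly-Phe-AFC viability readout (25 uM final).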
HepG2 viability: kills HepG2 cells in TGF-b inhibitor counter-screen; HepG2 CAGA-GFP viability, ATP luminescence, 18 h; Potency, µM (titrated, usually from 46.1 µM), most hits filed as cytotoxic; 410,000 tested, 0.76% active
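HepG2 CAGA-GFP cells (1000/well, DMEM with 1% FBS) received compound, then TGF-beta at 500 pg/mL final, and were incubated 18 hours at 37 degrees C. Viability was read by CellTiter-Glo luminescence. Media-only wells were set as complete cell-killing and DMSO as no toxicity.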
HT1080-NT tox: kills 2HG-producing HT-1080-NT fibrosarcoma cells. 360,000 tested, 1.6% active. HT-1080-NT fibrosarcoma viability, CellTiter-Glo ATP luminescence, 48 h. AID 686970. Potency, µM (highest dose often 46.1 µM), hits mostly cytotoxic;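 note: NT is the 2HG producing partner of a matched IDH1 knockdown line; nearly all actives have a fitted effect of over 55% in size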
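Toxicity toward the 2HG-producing NT line was scored as %Activity, normalised to DMSO and no-cell wells, from CellTiter-Glo luminescence after 48 hours' treatment.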
TGFb SMAD3 inh: inhibitors of TGF-b signaling. HepG2 CAGA-GFP TGF-b/SMAD3 reporter, GFP fluorescence, 18 h; TGF-beta stimulated, 500 pg/mL final. Potency, µM (doses to about 46.1 µM), hits mostly inhibitors. 410,000 tested, 1.2% active. AID 588855; note: nearly all actives have a fitted effect of over 65% in size
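First, reporter cells (HEPG2 CAGA-GFP) rested 2 h at 37 degrees C. Next, compounds were pinned in and TGF-beta added to 500 pg/mL final. After 18 h, GFP was imaged per cell and summed per well.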
A number is an active result; – = inactive; ? = inconclusive; · = no result given. Calls come from the whole dose curve; as a rule, active = well fitted curve in the direction sought with a large enough effect; inconclusive = small, poorly fitted or top-dose-only effect, or another doubt; inactive = no such curve, though single readings can be large; an effect the other way counts as inactive or inconclusive.

SMILES	S2 tox	HT1080 IDH1KD tx	ATXN2 expr inh	HepG2 viability	HT1080-NT tox	TGFb SMAD3 inh
CC(C)c1ccc(C(=O)CC2(O)C(=O)N(CCc3ccccc3)c3ccc(Cl)cc32)cc1 (stereo not drawn)	?	·	?	–	·	16µM
CC(=O)NCCNc1nc(NCc2cccs2)nc2ccsc12	–	–	–	–	–	–
Cc1ccc(C(=O)N/N=C/c2cc(Br)ccc2O)cn1	?	?	2µM	–	?	?
OC(c1ccc2c(c1)CN(Cc1cccn1-c1ncccn1)CCO2)C1CCCCC1 (stereo not drawn)	–	·	·	·	·	·
CC(=O)NC(Cc1c(F)c(F)c(F)c(F)c1F)C(=O)NCC(N)C(=O)c1ccccc1 (stereo not drawn)	·	–	·	·	–	·
CCOc1ccc2nc(NC(=O)c3ccccn3)sc2c1	?	16.4µM	25.1µM	–	?	–
CC(=O)c1sc(NC(=O)CCS(=O)(=O)c2ccccc2)nc1C	?	?	?	–	–	17.8µM
COC(=O)Nc1nc(-c2ccccc2)c(C(=O)c2ccc(Cl)cc2)s1	?	?	–	–	?	?
Cc1cccc2cc(CN(CC3CCCO3)C(=O)C3CC3)c(N(C)C)nc12 (stereo not drawn)	–	·	·	·	·	·
CC(=NNC(=S)N1CCCCCC1)c1cccc2cccnc12	?	?	?	–	–	2.2µM
Cc1nc2c(OCc3ccc(F)c(F)c3)cccn2c1N(C)C(=O)CCC1CCCC1	?	18.4µM	?	–	?	?
COc1ccc(CCNC(=S)Nc2ccc(C(C)C)cc2)cc1	–	–	·	–	–	16µM
CN(C(=O)CSc1nnc(COc2ccccc2)o1)c1ccccc1	–	·	–	–	·	–
COC(=O)CC(=O)CSc1nc2cc(C(=O)NCC(C)C)ccc2c(=O)n1CCc1ccccc1	–	·	–	–	·	–
Cc1ccc(S(=O)(=O)N2[C@@H](c3ccccc3)C(C(=O)O)=CC[C@H]2c2ccc(C(C)C)cc2)cc1	–	–	–	–	–	16µM
COc1ccc(NC(=O)N2CCc3c([nH]c4ccc(OC)cc34)C2c2ccc(OC)cc2)cc1 (stereo not drawn)	?	·	–	–	·	–
COc1ccc2nc(NC(=O)c3cccc(-c4cc5ccccc5oc4=O)c3)sc2c1	?	18µM	?	–	15µM	–
CCCOCCOC(=O)c1[nH]c2c(c1C)C(=O)CC(c1cc(OC)ccc1OC)C2 (stereo not drawn)	?	4.1µM	–	–	5.8µM	–
COc1ccccc1N1CCN(CCCNC(=O)c2cnn(-c3cccc(Cl)c3)c2C2CCN(C(=O)OC(C)(C)C)CC2)CC1	·	·	·	13µM	·	13µM
COC(=O)c1ccccc1-c1cc(C)cc2c1OC(CNC(=O)c1occc1C)C2 (stereo not drawn)	–	·	·	·	·	·
Cc1cc(C)cc(NC(=O)C(CC(C)C)NC(=O)C2CCCCC2)c1 (stereo not drawn)	–	·	–	–	·	–
NS(=O)(=O)c1ccc(N2N=C(c3ccccc3)CC2c2ccc(Br)cc2)cc1 (stereo not drawn)	?	?	?	28µM	?	?
Cc1ccccc1NC(=O)CSc1nc2ccc(NC(=O)COc3ccccc3F)cc2s1	?	·	18µM	–	·	?
CCCCCn1c(CCCNC(=O)c2cccc(C)c2)nc2ccccc21	?	·	–	–	·	?
Cc1ccc(C(C)C)c(OCC(=O)NCC2(N(C)C)CCCCC2)c1	–	·	–	–	·	–
SMILES	S2 tox	HT1080 IDH1KD tx	ATXN2 expr inh	HepG2 viability	HT1080-NT tox	TGFb SMAD3 inh
COc1ccc2[nH]c(C(O)C(O)c3nc4c(OC)c(OC)ccc4[nH]3)nc2c1OC (stereo not drawn)	·	·	·	–	·	–
COc1ccc(/C=C/C(=O)NC(=S)NNC(=O)Cc2cccs2)cc1	–	16.4µM	–	–	14.6µM	?
COCC1CCCN(Cc2cn(Cc3ccccc3)nc2-c2cc3ccccc3o2)C1 (stereo not drawn)	?	16.4µM	–	–	?	12.6µM
CCCN(CCC)CC(O)Cn1cc(/C=C/C(=O)c2ccc(C)cc2)c2ccccc21 (stereo not drawn)	?	·	?	8.91µM	·	?
O=C1/C(=C\c2ccc3ccccc3c2)CCCc2ccccc21	–	13µM	–	–	?	–
COC(=O)CSC1=C(C#N)C(c2ccc(F)cc2)CC(=O)N1 (stereo not drawn)	–	–	–	–	–	–
O=C1C=C(c2ccc3[nH]ccc3c2)C[C@@H](c2ccc(Cl)cc2)C1	?	?	–	–	?	11µM
